± gives the uncertainty stated by the source.
Tested on: Candidatus Liberibacter solanacearum in potato hairy roots
Assay: relative CLso titer (% of untreated control); higher = less inhibition of bacterial titer
Conditions: 10 µM; 72 h
Description: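 Primary screen of ~220 Spectrum collection (MicroSource) compounds at 10 µM (0.1% DMSO) on Candidatus Liberibacter solanacearum-infected potato hairy roots in multi-well plates (Gamborg B-5 medium, vacuum infiltrated, 21 °C, dark, 72 h). CLso titer was measured by qPCR of 16S rDNA normalised to potato RPL2 (2^-ddCq), pairwise-standardised against untreated controls, averaged over two biological replicates and expressed as % of untreated.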

| SMILES | relative CLso titer |
| --- | --- |
| Cc1onc(-c2ccccc2Cl)c1C(=O)N[C@@H]1C(=O)N2[C@@H]1SC(C)(C)[C@@H]2C(=O)O | 46.2 ± 1.5% |
| CC(=O)Oc1cc2c(s1)CCN(C(C(=O)C1CC1)c1ccccc1F)C2 (stereo not given) | 55.4 ± 2.9% |
| COC(=O)Nc1nc2cc(C(=O)c3cccs3)ccc2[nH]1 | 79.7 ± 6.4% |
| C=C1CC[C@H](O)C/C1=C/C=C1\CCC[C@]2(C)[C@@H]([C@H](C)/C=C/[C@H](C)C(C)C)CC[C@@H]12 | 113 ± 37% |
| Clc1ccccc1C(c1ccccc1)(c1ccccc1)n1ccnc1 | 65.3 ± 14% |
| CC1(C)OC(=O)C(OCC2CC2)=C1c1ccc(S(C)(=O)=O)cc1 | 53.8 ± 6.5% |
| COc1cnc(NS(=O)(=O)c2ccc(N)cc2)nc1 | 119 ± 37% |
| CC(=O)N(O)CCCCCNC(=O)CCC(=O)N(O)CCCCCNC(=O)CCC(=O)N(O)CCCCCN | 210 ± 59% |
| Nc1ccc(C(=O)O)cc1 | 67.7 ± 7.7% |
| CCN(CCCCOC(=O)c1ccc(OC)c(OC)c1)C(C)Cc1ccc(OC)cc1 (stereo not given) | 94.6 ± 34% |
| Cn1c(=O)c2c(ncn2C)n(C)c1=O | 42.2 ± 4.3% |
| C[C@@H]1C[C@H]2[C@@H]3C[C@H](F)C4=CC(=O)C=C[C@]4(C)[C@@]3(F)[C@@H](O)C[C@]2(C)[C@@]1(OC(=O)c1ccco1)C(=O)SCF | 92.9 ± 10% |
| CCOc1ccc(Cc2cc([C@@H]3O[C@H](CO)[C@@H](O)[C@H](O)[C@H]3O)ccc2Cl)cc1 | 99 ± 3% |
| C[C@@H]1NC(=O)[C@@H](N)CNC(=O)[C@H](C2CCNC(=N)N2)NC(=O)/C(=C/NC(N)=O)NC(=O)[C@H](CNC(=O)CC(N)CCCN)NC1=O.N=C1NCCC([C@@H]2NC(=O)/C(=C/NC(N)=O)NC(=O)[C@H](CNC(=O)CC(N)CCCN)NC(=O)[C@H](CO)NC(=O)[C@@H](N)CNC2=O)N1 (stereo not given in full) | 63.2 ± 9.8% |
| CNC[C@H](O)c1ccc(O)c(O)c1 | 173 ± 86% |
| C[n+]1cc2c3c(ccc2c2ccc4cc5c(cc4c21)OCO5)OCO3 | 86.7 ± 34% |
| COc1cc(NS(=O)(=O)c2ccc(N)cc2)nc(OC)n1 | 96 ± 21% |
| CC12CC3CC(C)(C1)CC(N)(C3)C2 | 63.3 ± 31% |
| CCOC(=O)CCC(=O)O[C@H]1[C@H](O[C@@H]2[C@@H](C)[C@H](O[C@H]3C[C@@](C)(OC)[C@@H](O)[C@H](C)O3)[C@@H](C)C(=O)O[C@H](CC)[C@@](C)(O)[C@H](O)[C@@H](C)C(=O)[C@H](C)C[C@@]2(C)O)O[C@H](C)C[C@@H]1N(C)C | 169 ± 3.5% |
| N[C@@H]1CONC1=O | 177 ± 11% |

| SMILES | relative CLso titer |
| --- | --- |
| CN(C)c1cnccn1 | 120 ± 27% |
| CC1(C)O[C@@H]2C[C@H]3[C@@H]4C[C@H](F)C5=CC(=O)C=C[C@]5(C)[C@H]4[C@@H](O)C[C@]3(C)[C@]2(C(=O)CO)O1 | 99.4 ± 17% |
| CCN(CC)C(=O)N1CCN(C)CC1 | 106 ± 9.8% |
| CO[C@@]1(NC(=O)C2SC(=C(C(N)=O)C(=O)O)S2)C(=O)N2C(C(=O)O)=C(CSc3nnnn3C)CS[C@@H]21 (stereo not given in full) | 138 ± 17% |
| Nc1ncnc2c1ncn2[C@@H]1O[C@H](CO)[C@@H](O)[C@H]1O | 51.4 ± 22% |
| C[C@H]1O[C@@H](O[C@H]2[C@@H](O)C[C@H](O[C@H]3[C@@H](O)C[C@H](O[C@H]4CC[C@@]5(C)[C@H](CC[C@@H]6[C@@H]5C[C@@H](O)[C@]5(C)[C@@H](C7=CC(=O)OC7)CC[C@]65O)C4)O[C@@H]3C)O[C@@H]2C)C[C@H](O)[C@@H]1O | 86.7 ± 7.9% |
| CO[C@@]1(NC(=O)CSCC#N)C(=O)N2C(C(=O)O)=C(CSc3nnnn3C)CS[C@@H]21 | 114 ± 30% |
| O=C1NS(=O)(=O)c2ccccc21 | 73.2 ± 19% |
| CNC(=C[N+](=O)[O-])NCCSCc1ccc(CN(C)C)o1 | 109 ± 2.3% |
| CC1(C)[C@@H](OC(=O)CCC(=O)O)CC[C@]2(C)[C@H]3C(=O)C=C4[C@@H]5C[C@@](C)(C(=O)O)CC[C@]5(C)CC[C@@]4(C)[C@]3(C)CC[C@@H]12 | 132 ± 30% |
| C/C=C(/C(=C/C)c1ccc(O)cc1)c1ccc(O)cc1 | 108 ± 17% |
| Cc1ccc(S(=O)(=O)NC(=O)NN2CCCCCC2)cc1 | 83.2 ± 12% |
| COc1ccc(NS(=O)(=O)c2ccc(N)cc2)nn1 | 116.5 ± 0.47% |
| O=C(O)CCC(=O)OC[C@@H](NC(=O)C(Cl)Cl)[C@H](O)c1ccc([N+](=O)[O-])cc1 | 49.1 ± 3.2% |
| CCCCCCCCNC(C)C(O)c1ccc(SC(C)C)cc1 (stereo not given) | 80.3 ± 5.9% |
| NCCCCCC(=O)O | 39.2 ± 4.1% |
| CCS(=O)(=O)CCn1c([N+](=O)[O-])cnc1C | 116 ± 0.28% |
| O=C1c2cccc(O)c2C(=O)c2c(O)cccc21 | 82.5 ± 46% |
| CC12CCC(CC1=O)C2(C)C (stereo not given) | 97 ± 38% |
| CC(=O)Nc1nnc(S(N)(=O)=O)s1 | 74.1 ± 19% |

Reference: the supplement of paper PMC7669877
